# Test results published in the supplement of paper PMC11624193, “Coupling cellular drug-target engagement to downstream pharmacology with CeTEAM” (Nature Communications, 2024).
# Unmarked numbers belong to inactive results.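 The calls were made as follows: active = log2 fold change beyond 2 SD from the library mean after excluding viability outliers; inactive = within 2 SD.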
# Target: PARP1 L713F-nLuc biosensor (HCT116) (UniProt P09874)
# Experiment: PARP1 L713F-nLuc/akaLuc ratio relative to DMSO control (biosensor stabilization) (fold change); higher = more PARP1 biosensor stabilization (target engagement / stabilizer), active = hit call of the paper
# Conditions: stock concentration (mM; final µM = stock mM x 1): 10; 24 h
# Chain of PARP1 L713F-nLuc biosensor (HCT116) (P09874 whole entry L713F, looked up): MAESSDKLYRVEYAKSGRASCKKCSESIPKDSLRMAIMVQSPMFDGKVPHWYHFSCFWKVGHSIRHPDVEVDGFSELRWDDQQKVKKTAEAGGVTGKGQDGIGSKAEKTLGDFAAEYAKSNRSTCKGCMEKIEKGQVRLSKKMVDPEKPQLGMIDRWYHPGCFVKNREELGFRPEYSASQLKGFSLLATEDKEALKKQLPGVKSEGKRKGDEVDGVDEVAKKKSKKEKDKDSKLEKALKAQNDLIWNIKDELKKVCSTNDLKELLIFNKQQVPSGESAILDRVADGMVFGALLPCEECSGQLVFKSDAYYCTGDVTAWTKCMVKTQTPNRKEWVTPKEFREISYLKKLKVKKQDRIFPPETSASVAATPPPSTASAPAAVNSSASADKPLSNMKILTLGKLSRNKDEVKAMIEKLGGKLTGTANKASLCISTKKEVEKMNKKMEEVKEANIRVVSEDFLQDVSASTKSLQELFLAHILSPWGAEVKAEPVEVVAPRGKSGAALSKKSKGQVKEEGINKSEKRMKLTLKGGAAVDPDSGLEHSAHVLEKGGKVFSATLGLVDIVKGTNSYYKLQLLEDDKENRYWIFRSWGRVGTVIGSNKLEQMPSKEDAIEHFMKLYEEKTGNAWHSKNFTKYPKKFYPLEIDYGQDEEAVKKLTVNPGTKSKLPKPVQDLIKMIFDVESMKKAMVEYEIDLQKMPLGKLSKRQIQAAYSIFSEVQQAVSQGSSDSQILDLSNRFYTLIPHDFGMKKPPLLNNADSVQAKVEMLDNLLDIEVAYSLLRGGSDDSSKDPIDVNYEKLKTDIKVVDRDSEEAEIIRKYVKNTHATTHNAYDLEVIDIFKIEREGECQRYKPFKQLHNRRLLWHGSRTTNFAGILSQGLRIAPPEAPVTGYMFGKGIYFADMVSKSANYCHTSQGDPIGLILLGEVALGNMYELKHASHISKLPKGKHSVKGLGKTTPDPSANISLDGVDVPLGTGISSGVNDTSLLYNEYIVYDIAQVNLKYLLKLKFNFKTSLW
row,Compound,PARP1 L713F-nLuc/akaLuc ratio
1,O=C(Nc1ccccc1-c1cn2c(CN3CC[C@@H](O)C3)csc2n1)c1ccc2ccccc2c1,0.641
2,COc1c(O)cc2oc(-c3ccccc3)cc(=O)c2c1O [Oroxylin A],0.838
3,"C=CC(=O)N1C[C@@H](Nc2ncnc3[nH]ccc23)CC[C@H]1C [(2R,5S)-Ritlecitinib]",1.05
4,O=c1[nH]c(=S)[nH]c(-c2ccccc2)c1Cc1c(O)ccc2ccccc12 [Cambinol],0.684
5,C[C@@H]1CCN(C(=O)CC#N)C[C@@H]1N(C)c1ncnc2[nH]ccc12,0.783
6,O=C1/C(=C/c2ccc(O)c(Br)c2)CCC/C1=C\c1ccc(O)c(Br)c1 [Histone Acetyltransferase Inhibitor II],2.06
